Experimental data taken from PubChem BioAssay (NCI).
Compounds without any hit were thinned out: in the full panel of roughly 83,000, 20% have a hit.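 Cells were grown in 96-well plates and exposed to the test compound at a single concentration for 48 hours; results are reported as percent growth, with values below 10 considered active.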 The source made the active and inactive calls.

Experiments:
Assay in all cases: NCI-60 one-dose screen, 48 h (100 = growth as untreated, 0 = no growth, -100 = all killed)
SK-MEL-2 melanoma = conditions: 10 µM unless noted
EKVX NSCLC = conditions: 10 µM unless noted
SN12C renal = conditions: 10 µM unless noted
UO-31 renal = conditions: 10 µM unless noted
ACHN renal = conditions: 10 µM unless noted
A498 renal = conditions: 10 µM unless noted
CCRF-CEM leukemia = conditions: 10 µM unless noted
MOLT-4 leukemia = conditions: 10 µM unless noted
SR leukemia = conditions: 10 µM unless noted
OVCAR-8 ovarian = conditions: 10 µM unless noted
OVCAR-5 ovarian = conditions: 10 µM unless noted
OVCAR-4 ovarian = conditions: 10 µM unless noted
SK-OV-3 ovarian = conditions: 10 µM unless noted
IGROV1 ovarian = conditions: 10 µM unless noted
OVCAR-3 ovarian = conditions: 10 µM unless noted
HS 578T breast = conditions: 10 µM unless noted
NCI/ADR-RES ovarian = conditions: 10 µM unless noted
TK-10 renal = conditions: 10 µM unless noted
CAKI-1 renal = conditions: 10 µM
RPMI-8226 leukemia = conditions: 10 µM unless noted

Measured: growth

COc1cc([C@H]2OC[C@H]3[C@@H]2CO[C@@H]3c2ccc(O)c(OC)c2)ccc1O
inactive: SK-MEL-2 melanoma 95.3% | EKVX NSCLC 80.3% | SN12C renal 74.6% | UO-31 renal 83.1% | ACHN renal 93.5% | A498 renal 112% | CCRF-CEM leukemia 94.2% | MOLT-4 leukemia 109% | SR leukemia 67.3% | OVCAR-8 ovarian 84.2% | OVCAR-5 ovarian 86.6% | OVCAR-4 ovarian 96.6% | SK-OV-3 ovarian 69% | IGROV1 ovarian 69.9% | OVCAR-3 ovarian 96.8% | HS 578T breast 107% | NCI/ADR-RES ovarian 85.7%

CCOC(=O)c1c(NCC(=O)Nc2cccc(Cl)c2)sc2c1CCCC2
inactive: SK-MEL-2 melanoma 93.5% | EKVX NSCLC 89.9% | SN12C renal 73% | TK-10 renal 146% | ACHN renal 88.7% | CAKI-1 renal 68.4% | CCRF-CEM leukemia 58% | MOLT-4 leukemia 47.2% | SR leukemia 69.4% | RPMI-8226 leukemia 78.6% | OVCAR-8 ovarian 87.7% | OVCAR-5 ovarian 94.5% | OVCAR-4 ovarian 80.3% | SK-OV-3 ovarian 84.2% | IGROV1 ovarian 50.6% | OVCAR-3 ovarian 82.8% | HS 578T breast 77.4% | NCI/ADR-RES ovarian 81.6%

NNC(=O)c1sc2nc(-c3cnccn3)cc(-c3cccs3)c2c1N
inactive: SK-MEL-2 melanoma 102% | EKVX NSCLC 86.8% | SN12C renal 95.5% | TK-10 renal 118% | ACHN renal 95.4% | CAKI-1 renal 87.6% | A498 renal 79.5% | CCRF-CEM leukemia 62.7% | MOLT-4 leukemia 77% | SR leukemia 86.5% | RPMI-8226 leukemia 107% | OVCAR-8 ovarian 93.8% | OVCAR-5 ovarian 99.1% | OVCAR-4 ovarian 74.4% | SK-OV-3 ovarian 92.1% | IGROV1 ovarian 89.5% | OVCAR-3 ovarian 84.5% | HS 578T breast 119% | NCI/ADR-RES ovarian 105%

Cc1ccc(-c2cc(-c3ccc(N(C)C)cc3)n3c(n2)nc2ccccc23)cc1
inactive: SK-MEL-2 melanoma 16% | EKVX NSCLC 57.9% | SN12C renal 62.8% | TK-10 renal 61.1% | ACHN renal 49.3% | CAKI-1 renal 59.3% | A498 renal 15.6% | CCRF-CEM leukemia 54.8% | MOLT-4 leukemia 38.9% | RPMI-8226 leukemia 36.2% | OVCAR-8 ovarian 54.2% | OVCAR-5 ovarian 109% | OVCAR-4 ovarian 60.9% | SK-OV-3 ovarian 81.3% | IGROV1 ovarian 86.2% | HS 578T breast 83% | NCI/ADR-RES ovarian 56.7%

Cc1ccc(-n2cc(/C=C/C(=O)c3ccc(S(C)(=O)=O)cc3)c(-c3ccc(S(C)(=O)=O)cc3)n2)cc1
inactive: SK-MEL-2 melanoma 107% | EKVX NSCLC 93.2% | SN12C renal 89.7% | TK-10 renal 127% | ACHN renal 93.3% | CAKI-1 renal 89.2% | A498 renal 84.6% | CCRF-CEM leukemia 77.5% | MOLT-4 leukemia 71.9% | SR leukemia 44% | RPMI-8226 leukemia 92.3% | OVCAR-8 ovarian 97.5% | OVCAR-5 ovarian 98.3% | OVCAR-4 ovarian 109% | SK-OV-3 ovarian 105% | IGROV1 ovarian 69.2% | OVCAR-3 ovarian 75.9% | HS 578T breast 103% | NCI/ADR-RES ovarian 64%

O=C(CN1C(=O)CSC1=O)Nc1ccc(C(=O)/C=C/c2cc3ccccc3nc2Cl)cc1
inactive: SK-MEL-2 melanoma 88.5% | EKVX NSCLC 72.1% | SN12C renal 83.8% | TK-10 renal 92.1% | ACHN renal 83.5% | CAKI-1 renal 63% | A498 renal 94.3% | CCRF-CEM leukemia 45.5% | MOLT-4 leukemia 36.4% | SR leukemia 36.7% | OVCAR-8 ovarian 77.7% | OVCAR-5 ovarian 101% | OVCAR-4 ovarian 46.4% | SK-OV-3 ovarian 101% | IGROV1 ovarian 66.9% | OVCAR-3 ovarian 87.4% | HS 578T breast 82.7%
active: RPMI-8226 leukemia -13.2%

CCN(CC)CCN1C(=O)c2c(c3c4cccnc4[nH]c3c3ccc4ccccc4c23)C1=O
inactive: SK-MEL-2 melanoma 107% | EKVX NSCLC 89% | SN12C renal 71.9% | TK-10 renal 121% | ACHN renal 35.9% | CAKI-1 renal 46.5% | A498 renal 77.3% | CCRF-CEM leukemia 21.9% | MOLT-4 leukemia 12.8% | RPMI-8226 leukemia 73.1% | OVCAR-8 ovarian 62.3% | OVCAR-5 ovarian 111% | OVCAR-4 ovarian 102% | SK-OV-3 ovarian 64.4% | IGROV1 ovarian 55% | HS 578T breast 109% | NCI/ADR-RES ovarian 55.5%
active: SR leukemia 3.65%

Cc1ccc(-c2cc(-c3cccc4ccccc34)n3c(n2)nc2ccccc23)cc1
inactive: SK-MEL-2 melanoma 105% | EKVX NSCLC 78.7% | SN12C renal 61.2% | TK-10 renal 69.1% | ACHN renal 24.8% | CAKI-1 renal 23.1% | A498 renal 52.5% | CCRF-CEM leukemia 37.5% | RPMI-8226 leukemia 65.2% | OVCAR-8 ovarian 58.4% | OVCAR-5 ovarian 92.7% | OVCAR-4 ovarian 79.6% | SK-OV-3 ovarian 100% | IGROV1 ovarian 59.5% | HS 578T breast 56.5% | NCI/ADR-RES ovarian 67.7%
active: MOLT-4 leukemia 4.63%

O=C(/C=C1\C=CN(CCCCF)c2ccccc21)n1ccc2ccccc21
inactive: SK-MEL-2 melanoma 103% | EKVX NSCLC 90.7% | SN12C renal 94.6% | TK-10 renal 117% | ACHN renal 97.6% | CAKI-1 renal 87.5% | A498 renal 135% | CCRF-CEM leukemia 96.4% | MOLT-4 leukemia 105% | SR leukemia 107% | OVCAR-8 ovarian 106% | OVCAR-5 ovarian 99.2% | OVCAR-4 ovarian 85.4% | SK-OV-3 ovarian 95.9% | IGROV1 ovarian 74.9% | OVCAR-3 ovarian 126% | HS 578T breast 119% | NCI/ADR-RES ovarian 108%

COc1cc(C2CC(c3ccc(Nc4nc(NCCO)nc(Nc5ccc(Cl)cc5)n4)cc3)=Nc3c(N)nc(N)nc3N2)cc(OC)c1OC (stereo not drawn)
inactive: SK-MEL-2 melanoma 75.9% | EKVX NSCLC 109% | SN12C renal 49.9% | TK-10 renal 95.8% | ACHN renal 79.3% | CAKI-1 renal 53.8% | A498 renal 99.8% | CCRF-CEM leukemia 23.8% | MOLT-4 leukemia 19.9% | RPMI-8226 leukemia 37.5% | OVCAR-8 ovarian 47.6% | OVCAR-5 ovarian 119% | OVCAR-4 ovarian 65.2% | IGROV1 ovarian 62.5% | HS 578T breast 35% | NCI/ADR-RES ovarian 103%

CCOC(=O)c1c(NC(=O)c2ccc(F)cc2F)sc2c1CCC(=O)C2
inactive: SK-MEL-2 melanoma 98.3% | EKVX NSCLC 97.7% | SN12C renal 99% | TK-10 renal 124% | ACHN renal 95.6% | CAKI-1 renal 80.1% | CCRF-CEM leukemia 98.2% | MOLT-4 leukemia 95.8% | SR leukemia 88% | RPMI-8226 leukemia 106% | OVCAR-8 ovarian 96.9% | OVCAR-5 ovarian 104% | OVCAR-4 ovarian 102% | SK-OV-3 ovarian 104% | IGROV1 ovarian 100% | OVCAR-3 ovarian 113% | HS 578T breast 103% | NCI/ADR-RES ovarian 96.8%

CCCCCCNC(=O)Oc1ccc(/C(=C(/C)c2ccc(OC)cc2)c2ccc(OCCN3CCCC3)cc2)cc1
active: SR leukemia 5.51%
inactive: SK-MEL-2 melanoma 93.4% | EKVX NSCLC 79.5% | SN12C renal 82.3% | TK-10 renal 116% | ACHN renal 84.3% | CAKI-1 renal 87% | CCRF-CEM leukemia 62.4% | MOLT-4 leukemia 30.4% | RPMI-8226 leukemia 16.8% | OVCAR-8 ovarian 86.6% | OVCAR-5 ovarian 81.5% | OVCAR-4 ovarian 84.8% | SK-OV-3 ovarian 97.9% | IGROV1 ovarian 65.7% | OVCAR-3 ovarian 89.8% | HS 578T breast 83.7% | NCI/ADR-RES ovarian 77%

CC1OC(O[C@@H]2[C@H](O)C(CO)OC(O[C@H]3COC(O[C@H]4CC[C@]5(C)[C@H]6CC[C@]78OC[C@@]9(CCC(C)(C)C[C@H]97)[C@H](O)C[C@@]8(C)[C@]6(C)CC[C@H]5C4(C)C)[C@@H](OC4OC(CO)[C@@H](O)[C@@H](O)[C@@H]4O)[C@@H]3O)[C@H]2OC2OC[C@@H](O)[C@@H](O)[C@@H]2O)[C@@H](O)[C@@H](O)[C@H]1O (stereo partly drawn)
active: SK-MEL-2 melanoma -81.4% | EKVX NSCLC -64% | UO-31 renal -90.8% | TK-10 renal -93.8% | ACHN renal -92.5% | CAKI-1 renal -95.9% | A498 renal -86.5% | CCRF-CEM leukemia -60% | MOLT-4 leukemia -61.1% | SR leukemia -51.3% | RPMI-8226 leukemia -46.3% | OVCAR-8 ovarian -69% | OVCAR-5 ovarian -69% | OVCAR-4 ovarian -74.1% | SK-OV-3 ovarian -94.3% | IGROV1 ovarian -66.3% | OVCAR-3 ovarian -89.8% | HS 578T breast -54.4% | NCI/ADR-RES ovarian -44.2%

COc1cc(/C=N/n2cnc3oc(-c4ccccc4)cc3c2=N)cc(CN2CCN(C)CC2)c1O
inactive: SK-MEL-2 melanoma 113% | EKVX NSCLC 99.3% | SN12C renal 80.4% | TK-10 renal 113% | ACHN renal 83.1% | CAKI-1 renal 73.3% | A498 renal 72.2% | CCRF-CEM leukemia 66.9% | MOLT-4 leukemia 76.4% | SR leukemia 35.2% | RPMI-8226 leukemia 95.8% | OVCAR-8 ovarian 93.9% | OVCAR-5 ovarian 105% | OVCAR-4 ovarian 97.7% | SK-OV-3 ovarian 91.3% | IGROV1 ovarian 61.7% | OVCAR-3 ovarian 110% | HS 578T breast 68% | NCI/ADR-RES ovarian 98.7%

CC[C@H](C)[C@H]1NC(=O)[C@@H]([C@H](O)C(C)C)NC(=O)[C@@H](C)N(C)C(=O)[C@H](C)N(C)C(=O)[C@H](CC(C)C)NC(=O)[C@H](CC(C)C)N(C)C(=O)[C@H](C)N(C)C1=O
inactive: IGROV1 ovarian 10.5% | NCI/ADR-RES ovarian 11.4%
active: SK-MEL-2 melanoma -27% | EKVX NSCLC -4.22% | SN12C renal 2.49% | TK-10 renal 1.97% | ACHN renal 5.95% | A498 renal 5.77% | CCRF-CEM leukemia 4.88% | MOLT-4 leukemia 1.68% | SR leukemia 5.76% | RPMI-8226 leukemia -13.8% | OVCAR-8 ovarian 4.14% | OVCAR-5 ovarian 6.87% | OVCAR-4 ovarian 8.31% | OVCAR-3 ovarian 6.47% | HS 578T breast 5.82%
